Bioassay records (PubChem BioAssay)
Sampled rows, rich in hits. Any-hit rate of the full collection: about 1.4%.
NPR2 activator: human GC-B receptor activators, primary screen, HEK293 GC-B cells, cGMP TR-FRET, EC30 CNP. hit rate 0.11% among 370,000. activation, % at 10 µM. 0% at EC30 CNP, 100% saturating CNP;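 active = activation at 10 µM reaching about 35% in either raw or pattern-adjusted values, limit read from the data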
GC-A act: GC-A stimulated cGMP production enhancers – HEK293 GC-A cells, cGMP TR-FRET, EC30 ANP, primary screen. Atrial natriuretic peptide receptor 1 (Homo sapiens), P16066. 0% at EC30 ANP, 100% saturating ANP. activation, % at 10 µM. AID 1671463, 2021. hit rate 0.14% among 370,000; in the data active = activation above about 40%
Target sequence (P16066 whole entry, looked up): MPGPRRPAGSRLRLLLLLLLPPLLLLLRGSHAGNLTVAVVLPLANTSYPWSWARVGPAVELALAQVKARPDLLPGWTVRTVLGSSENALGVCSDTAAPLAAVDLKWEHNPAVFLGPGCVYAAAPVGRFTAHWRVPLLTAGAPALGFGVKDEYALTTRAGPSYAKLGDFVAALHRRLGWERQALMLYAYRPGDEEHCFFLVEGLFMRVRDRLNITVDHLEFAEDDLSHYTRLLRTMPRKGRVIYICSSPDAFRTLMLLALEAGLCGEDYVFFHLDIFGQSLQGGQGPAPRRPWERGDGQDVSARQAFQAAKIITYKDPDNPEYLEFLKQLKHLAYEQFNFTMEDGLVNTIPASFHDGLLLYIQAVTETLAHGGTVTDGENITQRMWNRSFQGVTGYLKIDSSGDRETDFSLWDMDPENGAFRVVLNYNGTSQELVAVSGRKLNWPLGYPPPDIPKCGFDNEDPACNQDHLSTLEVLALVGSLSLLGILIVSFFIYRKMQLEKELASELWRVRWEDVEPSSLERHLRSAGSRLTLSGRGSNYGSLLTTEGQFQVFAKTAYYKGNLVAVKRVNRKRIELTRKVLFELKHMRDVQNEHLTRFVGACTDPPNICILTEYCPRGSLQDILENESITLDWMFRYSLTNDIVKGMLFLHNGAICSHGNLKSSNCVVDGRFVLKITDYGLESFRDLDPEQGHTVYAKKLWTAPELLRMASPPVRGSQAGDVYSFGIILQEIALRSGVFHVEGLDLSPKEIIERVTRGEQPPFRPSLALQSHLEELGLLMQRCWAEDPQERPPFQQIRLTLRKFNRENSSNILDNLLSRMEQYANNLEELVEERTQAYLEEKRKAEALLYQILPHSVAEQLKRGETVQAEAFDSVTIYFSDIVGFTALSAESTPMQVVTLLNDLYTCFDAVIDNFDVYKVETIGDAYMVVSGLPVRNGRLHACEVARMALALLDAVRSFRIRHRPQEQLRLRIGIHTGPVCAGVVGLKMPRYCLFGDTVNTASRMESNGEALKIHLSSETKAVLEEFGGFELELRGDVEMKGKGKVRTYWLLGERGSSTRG
A3G deaminase: APOBEC3G DNA deaminase inhibitors, primary screen, biochemical, fluorescence, single-stranded DNA substrate, uHTS. recombinant A3G, ssDNA deamination FAM/TAMRA fluorescence. inhibition, % at 20 µM. hit rate 0.28% among 330,000. AID 493012, 2011;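 active = inhibition of at least 40% at 20 µM, with no more than 30% in the related APOBEC3A deaminase screen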;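 also: plate controls were DMSO wells with A3G for no effect and wells lacking A3G enzyme for full effect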
A3A deaminase: APOBEC3A ssDNA deaminase inhibitors, primary screen, selectivity assay for APOBEC3G inhibitor project, biochemical, FAM/TAMRA oligo cleavage fluorescence | DNA dC->dU-editing enzyme APOBEC-3A (Homo sapiens), P31941 | recombinant A3A, FAM/TAMRA ssDNA deamination fluorescence | inhibition, % at 20 µM | hit rate 0.41% among 330,000;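 active = at least 40% inhibition at 20 µM here, with at most 30% in a related deaminase screen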;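 also: plate controls were A3A with DMSO for no effect and wells lacking A3A enzyme for full effect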
FAS-TE inh: FAS thioesterase domain inhibitors, primary screen, biochemical, fluorescence intensity, uHTS; Fatty acid synthase (Homo sapiens), P49327; recombinant FAS-TE, OMFH fluorogenic substrate, fluorescence endpoint; inhibition, % at 15 µM; hit rate 0.67% among 360,000; AID 602261, 2012;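 active = compounds whose normalised, plate-corrected inhibition of enzyme fluorescence in the single-dose primary screen is 50% or more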;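 also: 0% = DMSO with enzyme and 100% = substrate without enzyme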
The depositor's hits bear a star; nt = no result given.

SMILES	NPR2 activator	GC-A act	A3G deaminase	A3A deaminase	FAS-TE inh
c1ccc(Nc2ncnc3sc4c(c23)CCC4)cc1	-4	-3	-5	-1	16
Cc1cccc(NC(=O)C2CCCN2S(=O)(=O)c2cccnc2)c1C (stereo not drawn)	5	3	nt	nt	nt
COC(=O)C1CCCN(C(=O)C2CCN(S(=O)(=O)c3cccs3)CC2)C1 (stereo not drawn)	-3	2	nt	nt	nt
Cc1ccn2c(Nc3ccc4c(c3)OCO4)c(-c3ccc(O)cc3)nc2c1	16	47*	2	-9	9
N=c1c(C(=O)NCc2ccco2)cc2c(=O)n3ccccc3nc2n1CCc1ccccc1	-2	7	2	-13	-5
O=C(O)c1cccc2c1C(=O)c1ccccc1C2=O	0	1	1	3	-2
O=C(Nc1cc(S(=O)(=O)N2CCOCC2)ccc1Cl)C(=O)c1c(-c2ccccc2)cc2ccccn12	0	-5	1	0	76*
CC(C)c1cc(C(C)C)c(S(=O)(=O)N2CCC(C(=O)NCc3cccs3)CC2)c(C(C)C)c1	2	0	nt	nt	nt
CCOC(=O)CSc1nc(-c2ccccc2)ns1	-12	55*	22	3	5
CC(=O)OCC1OC(n2cc(F)c(=O)[nH]c2=O)C(OC(C)=O)C1OC(C)=O (stereo not drawn)	-1	2	-6	-3	-7
CCN1C(=O)[C@@H]2[C@@H]3CN(S(=O)(=O)c4ccc(C)cc4)[C@@H](c4cccc5ccccc45)[C@@H]3C(=O)C[C@@H]2C1=O	0	0	nt	nt	-7
O=C(CSc1ncnc2c1oc1ccccc12)Nc1ccccc1F	16	63*	-4	-1	0
NC(=O)c1c(NC(=O)COC(=O)CSc2nnc(-c3ccc(Cl)cc3)o2)sc2c1CCC2	-5	51*	-1	2	12
COc1ccc(-c2ccc(NS(=O)(=O)c3cc([N+](=O)[O-])c(C)c([N+](=O)[O-])c3)cc2)nn1	2	0	-4	0	59*
Cc1c(N=C2N=C(NC(=O)c3ccc(F)cc3)c3ccccc32)c(=O)n(-c2ccccc2)n1C	-4	58*	-12	9	-30
CC(OC(=O)/C=C/c1ccco1)C(=O)Nc1cccc([N+](=O)[O-])c1 (stereo not drawn)	-3	2	-4	11	38
O=C(Nc1ccc2nc(-c3ccco3)c(-c3ccco3)nc2c1)N1CCN(c2ccccn2)CC1	-2	-18	-5	43*	5
Oc1cc2c(cc1O)[C@H]1c3ccc(O)c(O)c3OC[C@@]1(O)C2	-2	-4	59*	-2	0
Cc1ccc2occ(/C=N/NC(=O)c3ccc(Cl)cc3)c(=O)c2c1	-4	3	2	0	4
COc1ccccc1CCn1cnc(-c2ccc(OC)c(OC)c2)c1CC(C)C	0	0	nt	nt	nt
CCC(C)n1nnc2c(=O)oc3ccccc3c21 (stereo not drawn)	-1	3	-2	1	-7
CN(Cc1ccccc1)C(=O)OCc1cn(Cc2ccccc2)nn1	2	1	nt	nt	nt
COc1ccc(NC(=O)N(C)C[C@H]2Oc3c(NC(=O)Nc4ccc(C(F)(F)F)cc4)cccc3C(=O)N([C@H](C)CO)C[C@@H]2C)cc1	5	3	8	-1	62*
COc1cc2c(c(OC)c1OC)CC(c1ccccc1)=C(c1ccccc1)CC2NC(=O)C(F)(F)F (stereo not drawn)	2	-4	nt	nt	nt
C[C@@]12C(=O)Nc3ccc(F)cc3C(=O)N1[C@H]1c3cc(Br)ccc3OC[C@@H]1[C@@H]2c1ccccc1	-3	-3	-2	7	89*
SMILES	NPR2 activator	GC-A act	A3G deaminase	A3A deaminase	FAS-TE inh
N#Cc1ccc(NC(=O)COC(=O)CSc2nnc(-c3ccc(Cl)cc3)o2)cc1	-10	62*	-11	0	-2
Cc1ccc(CNC(=O)CS(=O)Cc2nc(-c3ccccc3C)oc2C)cc1 (stereo not drawn)	111*	2	6	5	3
COCCn1c(SCC(=O)Nc2ccccc2F)nc2c([nH]c3ccccc32)c1=O	2	55*	-5	-2	-9
COc1ccc(Cl)c2c1[nH]c1nc(SCc3cccnc3)nnc12	43*	32	-1	3	-10
C[C@@H]1CCN(C2CC2)S(=O)(=O)c2c(cccc2N2CC[C@H](O)C2)O1	5	-3	nt	nt	nt
Nc1sc(Cc2ccccc2)cc1C(=O)c1c(-c2ccccc2)[nH]c2ccccc12	-1	60*	nt	nt	nt
Cc1ccccc1COC(=O)CN1C(=O)NC2(CCCC2)C1=O	1	2	-10	-2	-4
COc1cc(-c2coc3c(C(=O)NCc4ccc(OC)c(OC)c4)cccc23)ccc1O	3	1	nt	nt	-2
CCOC(=O)[C@@]12CCCC3=C1N(CCC3)C(=O)[C@H]2CC(=O)NCC12CC3CC(CC(C3)C1)C2	6	-1	nt	nt	nt
Cc1ccc(CNC(=O)OC(C)(C)C)c(/C=C/S(=O)(=O)NCCc2ccccc2)c1	-3	-2	nt	nt	nt
CCOC(=O)c1[nH]c(C)c(C(=O)NC2CCCC2)c1C	56*	3	-11	-4	-3
CCc1ccc(S(=O)(=O)Nc2ccc(O)c3c(=O)cc(-c4ccccc4Cl)oc23)cc1	-3	-2	-4	4	36
CC(C)CNc1nnnc2c1sc1nc(N3CCOCC3)c3c(c12)CCCC3	52*	51*	2	-12	-4
CC(C)c1ccc(C2NC(=S)NC3=C2C(=O)CC(C)(C)C3)cc1 (stereo not drawn)	2	43*	-6	-2	-7
CCNC(=S)N1CCC(C(O)(c2ccccc2)c2ccccc2)CC1	-2	-3	-2	0	-3
Cc1cccc(NC(=S)N=Nc2c(O)n(CN3CCOCC3)c3ccccc23)c1C	-3	0	-7	2	18
CCOC(=O)Cn1cc(CN2C(C(=O)OC)CN(C3CCCC3)CCS2(=O)=O)nn1 (stereo not drawn)	3	1	nt	nt	nt
COC(=O)[C@]12C[C@H](CC(=O)NCCCN3CCCC3=O)C(=O)N(CCc3ccc(OC)c(OC)c3)C1=C[C@H](C(C)(C)C)O[C@@H]2C	1	2	nt	nt	nt
N#Cc1nc(NCC(F)F)nc(Nc2cc(F)cc(F)c2)n1	39*	44*	-12	-2	33
N#CCCN1CCN(C(=S)c2ccc(-c3cccc(Cl)c3)o2)CC1	73*	21	2	-4	17
CCC[C@H](/C=C/C(=O)OC(C)(C)C)Sc1ccc(OC)cc1	-5	-1	nt	nt	nt
COc1cccc(-n2c(SCC(=O)Nc3cc(C)on3)nc3c([nH]c4ccccc43)c2=O)c1	-3	80*	-7	1	0
Cc1ccc2c(c1)C(=O)N1[C@H]3c4ccccc4OC[C@@H]3[C@H](c3ccccc3)[C@]1(C)C(=O)N2	nt	nt	-4	-2	71*
C[C@@H]1CN([C@H](C)CO)C(=O)c2cc(NC(=O)Nc3ccc(C(F)(F)F)cc3)ccc2O[C@H]1CN(C)S(=O)(=O)c1ccc(Cl)cc1	8	-1	-3	-1	36
